These results are taken from the supplement of paper PMC4840960.

For experiment [1], the system named is E18 rat cortical neuron-glia co-culture. Nature of the experiment: fiber score / MBP score (myelination specific beyond OL differentiation) (ratio); higher = more myelination-specific MBP alignment. To be noted: treatment time: 8 days (DIV5-DIV13). In a few lines: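 Fiber score divided by MBP score is the read-out; fiber score is continuous MBP fiber length per Olig2+ nucleus, and MBP score is thresholded MBP area × intensity per Olig2+ nucleus. Primary E18 rat cortical co-cultures were dissociated with papain and seeded at 20,000 cells/well on poly-d-lysine/laminin 96-well plates. Library compounds at 1 or 5 µM were given in myelination medium from DIV5 to DIV13, after which cells were fixed in 4 % paraformaldehyde, immunostained for MBP and Olig2 with DAPI, and imaged in four 10X fields per well in duplicate wells.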

For experiment [2] the test system is unchanged. The experiment is described as follows: myelination (MBP fiber length per Olig2+ nucleus), % of 1 µM DAPT response (DMSO = 0) (% of DAPT); higher = more myelination, active = 50 or more. To be noted: treatment time: 8 days (DIV5-DIV13). In a few lines:
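Four 10X fields in each of duplicate wells were analysed after cultures were fixed in 4 % paraformaldehyde and immunostained for MBP and Olig2, with DAPI as the nuclear counterstain. The cultures were papain-dissociated primary E18 rat cortical co-cultures at 20,000 cells/well on poly-d-lysine/laminin 96-well plates, dosed with library compounds at 1 or 5 µM in myelination medium from DIV5 to DIV13. The myelination readout was continuous straight MBP fiber length per Olig2+ nucleus, with 0.1 % DMSO set to 0 and a 1 µM positive control set to 100.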

With `O=c1[nH]c(=O)n(C2CCCO2)cc1F` (configuration not stated) [Tegafur], the entries for the “fiber score / MBP score” value in experiment [1] (1 µM) and in experiment [1] (5 µM) were 0.967 and 0.729, respectively. Further, the myelination in experiment [2] (1 µM) is -11.7 (inactive); in experiment [2] (5 µM) it was 34.5 (inactive).
Turning to `O=C(O)CCCc1ccccc1` [4-Phenylbutyric acid], the “fiber score / MBP score” value amounted to 1.07 in experiment [1] (1 µM) and 0.747 in experiment [1] (5 µM). Further, the myelination in experiment [2] (1 µM) was 10.1 (inactive); in experiment [2] (5 µM), -8.79 (inactive).
The corresponding values for `CC(=O)OCC(=O)[C@@]1(O)CC[C@H]2[C@@H]3C[C@H](C)C4=CC(=O)C=C[C@]4(C)[C@H]3[C@@H](O)C[C@@]21C` [Methylprednisolone acetate] are 0.468, 0.413, -10.5 (inactive) and -15.1 (inactive).
For `CC(=O)OCC(CCn1cnc2cnc(N)nc21)COC(C)=O` [Famciclovir], in that order: 0.681, 0.977, -22.4 (inactive) and -2.76 (inactive).
The corresponding values for `CC(C)OC(=O)C(C)(C)Oc1ccc(C(=O)c2ccc(Cl)cc2)cc1` [Fenofibrate] are 0.901, 0.661, -0.815 (inactive) and 21.8 (inactive).
As for `CC(=O)Oc1ccccc1C(=O)Nc1ncc([N+](=O)[O-])s1` [Nitazoxanide], the “fiber score / MBP score” value in experiment [1] (1 µM) turned out to be 1.18; in experiment [1] (5 µM), 1.61. The myelination in experiment [2] (1 µM) was 4.89 (inactive); in experiment [2] (5 µM) it was 91.6 (active).
`CCOc1cc(N)c(Cl)cc1C(=O)NCC1CN(Cc2ccc(F)cc2)CCO1` (configuration not stated) [Mosapride]: the “fiber score / MBP score” value in experiment [1] (1 µM) was 0.736; in experiment [1] (5 µM), 0.556. For the same compound, the myelination in experiment [2] (1 µM) is -41.5 (inactive); in experiment [2] (5 µM), -56.5 (inactive).
On to `COc1ccccc1N1CCN(CC(O)COc2cccc3ccccc23)CC1` (configuration not stated) [Naftopidil], for which the figures for the “fiber score / MBP score” value in experiment [1] (1 µM) and in experiment [1] (5 µM) were 0.655 and 0.695, respectively. Further, the figures for the myelination in experiment [2] (1 µM) and in experiment [2] (5 µM) were -33.5 (inactive) and 15 (inactive), respectively.
For `Nc1nc2c(ncn2COCCO)c(=O)[nH]1` [Acyclovir], in that order: 0.568, 1.1, -11.9 (inactive) and 29.3 (inactive).
Take `O=C(O)c1cc(=O)c2c(OCC(O)COc3cccc4oc(C(=O)O)cc(=O)c34)cccc2o1` [Cromolyn Sodium]: the entries for the “fiber score / MBP score” value in experiment [1] (1 µM) and in experiment [1] (5 µM) were 0.501 and 0.409, respectively. Moreover, the myelination in experiment [2] (1 µM) was -7.17 (inactive); in experiment [2] (5 µM) it was -12.9 (inactive).
For `CCCC1O[C@@H]2C[C@H]3[C@@H]4CCC5=CC(=O)C=C[C@]5(C)[C@H]4[C@@H](O)C[C@]3(C)[C@]2(C(=O)CO)O1` (some centres not stated) [Budesonide], the figures for the “fiber score / MBP score” value in experiment [1] (1 µM) and in experiment [1] (5 µM) were 0.86 and 0.762, respectively. Also, the myelination in experiment [2] (1 µM) is 3.65 (inactive); in experiment [2] (5 µM) it was -18.8 (inactive).
Take `O=C1NC(C(=O)O)CS1` (configuration not stated) [2-oxothiazolidine-4-carboxylic acid]: the entries for the “fiber score / MBP score” value in experiment [1] (1 µM) and in experiment [1] (5 µM) were 0.704 and 0.758, respectively. Also, the myelination was -34.3 (inactive) in experiment [2] (1 µM) and -59.9 (inactive) in experiment [2] (5 µM).
For `CCCC(CCC)C(=O)O` [Valproic Acid], the “fiber score / MBP score” value in experiment [1] (1 µM) turned out to be 0.837; in experiment [1] (5 µM) it was 0.944. Also, the myelination is -6.19 (inactive) in experiment [2] (1 µM) and -3.27 (inactive) in experiment [2] (5 µM).
On to `O=C1c2c(O)cc(O)cc2O[C@H](c2ccc(O)c(O)c2)[C@H]1O` [Distylin], for which the results for the “fiber score / MBP score” value in experiment [1] (1 µM) and in experiment [1] (5 µM) were 0.8 and 1.16, respectively. In addition, the myelination in experiment [2] (1 µM) was -6.73 (inactive); in experiment [2] (5 µM), 0.864 (inactive).
For `O=C1Nc2ccc(Cl)cc2[C@@](C#CC2CC2)(C(F)(F)F)O1` [Efavirenz], in that order: 0.744, 0.712, -8.9 (inactive) and 11.1 (inactive).
For `CC(=O)CC(c1ccccc1)c1c(O)c2ccccc2oc1=O` (configuration not stated) [Warfarin], in that order: 0.617, 0.623, -6.64 (inactive) and -6.48 (inactive).
The corresponding values for `CCOC(=O)c1ccc(OC(=O)CCCCCNC(=N)N)cc1` [Gabexate] are 0.709, 0.799, -20.3 (inactive) and -14.2 (inactive).
For the compound `O=C(O)COCCN1CCN(C(c2ccccc2)c2ccc(Cl)cc2)CC1` (configuration not stated) [Virlix], the “fiber score / MBP score” value was 0.867 in experiment [1] (1 µM) and 0.681 in experiment [1] (5 µM). For the same compound, the myelination in experiment [2] (1 µM) is -2.52 (inactive); in experiment [2] (5 µM), -8.81 (inactive).
